Test results published in PubChem BioAssay (NCI).
Compounds without any hit were thinned out: in the full panel of roughly 79,000, 15% have a hit. A number with no mark means an inactive call. The source made the active and inactive calls. Cut-off read from the data, not from the text of the source: active = growth inhibition above about 70%; inactive = the rest.

test: NCI Yeast Anticancer Drug Screen. Data for the mlh1 rad18 strain (AID 175); conditions: S. cerevisiae mlh1 rad18 strain growth inhibition; at 50.0 µM (retest, dose inferred, filed as 5.0); hits give high values
How it was run: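 Yeast w/ defined DNA-repair lesions; compound exposure; growth vs vehicle controls → % inhibition.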

SMILES	growth inhibition
CCOP(=O)(OCC)C(Cc1ccccc1)N=C(c1ccccc1)c1ccccc1 (stereo not drawn)	22%
CCc1ncnc2cc(OCC3CO3)c(OC)cc12 (stereo not drawn)	95% (active)
CCOC(=O)[C@H]1Nc2ccccc2C2c3ccccc3CC21 (stereo partly drawn)	94% (active)
O=CNc1ccc2c(c1)C(=O)c1ccccc1-2	61%
CCOc1ccc2c(c1)c(CC(=O)O)cn2C	92% (active)
OC1CSCCCSCCSCCCSC1	22%
N#Cc1c(N)[nH]c2ccc(Sc3ccccc3)cc12	85% (active)
Cc1ccc(-c2ccc(Nc3c4ccccc4nc4ccccc34)cc2)cn1	89% (active)
c1ccc2c(c1)NC(NC1Nc3ccccc3N1)N2	81% (active)
OC(COc1cccc2ccccc12)CN1CCOCC1 (stereo not drawn)	49%
CCC/C(Cl)=N\OC(=O)Nc1ccc(Br)cc1	99% (active)
COc1ccc(/C=C2\SC(=S)N(/C=C/c3nc4ccccc4[nH]c3=O)C2=O)cc1OC	33%
O=C(NNc1ccnc2cc(Cl)ccc12)/C(=C\c1ccccc1Cl)NC(=O)c1ccccc1	7%
CSC1=NNC(SC)=NN1	35%
Cc1c(C2=C(Br)C(=O)N(C)C2=O)c(=O)n(C)c(=O)n1C	84% (active)
NCCNc1ccc(NCCN)c2c1C(=O)c1c(O)ccc(O)c1C2=O	82% (active)
Cn1c(=O)c(-c2ccccc2)c(N=[N+]=[N-])c2ccccc21	94% (active)
CCCCCCCCCCCCCCCCCCOCC(O)COP(=O)(O)OCC1OC(n2cc(F)c(=O)[nH]c2=O)CC1O (stereo not drawn)	99% (active)
